In test [1] the target is Alpha-galactosidase A (Homo sapiens) (UniProt P06280). Description: Counterscreen for Glucocerebrosidase Inhibitors: qHTS Assay for Human alpha-Galactosidase at pH 4.5 (AID 992). In outline:
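Concentration-response curves (0.7 nM to 77 uM final) were modeled with the Hill equation to give AC50. Reactions: 2 nM enzyme, 80 uM fluorogenic alpha-galactoside, pH 4.5 citric acid buffer, 20 min, room temperature.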
(In general: The purpose of a counterscreen is to sort out artefacts and off-target activity.)

The target in test [2] is alpha-glucosidase (Oryza sativa, rice) (UniProt Q653V4). Description: Counterscreen for Glucocerebrosidase Inhibitors: qHTS Assay for Rice alpha-Glucosidase at pH 5.0 (AID 997). The gist of the method: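 Rice alpha-glucosidase (4 nM final) with 400 uM 4-methylumbelliferyl-alpha-D-glucopyranoside in citrate buffer pH 5.0, 20 min at room temperature, stopped at pH 10; fluorescence 365/440 nm, compounds 0.7 nM–77 uM, AC50 from Hill fits.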

Test [3] in a line: Validation of Assay for Modulators of Lamin A Splicing (AID 1459; active = well fitted curve in the direction sought with a large enough effect in the signal ratio; the % refers to the signal ratio;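 note: cells exposed to compound for two days before reading; ratio rise marks activators and ratio drop marks inhibitors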). In outline:
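Splicing correction read as GFP (500-530 nm) over DsRed2 (575-640 nm) object intensity after 48 h compound exposure of reporter HeLa S3 clones (600 cells/well, 2% FBS medium); ancitabine and cycloheximide titrations, 0.5% DMSO as vehicle.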

The nature of test [4]: Cell Viability - LYMP2-025 (AID 976). Note: potency is the fitted concentration of half-maximal effect. In outline:
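Seed 2500 LYMP2-025 cells/well; 5 hr at 37 C; add compound; 24 hr at 37 C; add CellTiter-Glo; 30 min RT; read luminescence. AC50 from Hill-modelled concentration-response.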

Test [5] can be described thus: Cell Viability - LYMP2-002 (AID 977). Note: potency is the fitted concentration of half-maximal effect. In outline: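 Human lymphoblastoid LYMP2-002 cells, 2500 per well, exposed to compounds for 24 h at 37 C in complete medium; viability read as intracellular ATP by CellTiter-Glo luminescence, AC50 from Hill fits.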
Test [6] can be described thus: Cell Viability - LYMP2-006 (AID 978). Note: nearly all actives have a fitted effect of over 60% in size. Note: potency is the fitted concentration of half-maximal effect. In outline:
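Potency values are Hill-fit AC50s for decreases in intracellular ATP (CellTiter-Glo luminescence). LYMP2-006 lymphoblastoid cells, 2500 per well, were exposed to compound in complete culture medium for 24 hr at 37 C.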

A short description of test [7]: Cell Viability - LYMP2-007 (AID 979).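 Note: cells exposed to compound for 24 h before reading; nearly all actives have a fitted effect of over 60% in size.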 Note: potency is the fitted concentration of half-maximal effect. In outline: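 Luminescent ATP signal (CellTiter-Glo) serves as the viability read-out after 24 hr compound treatment of lymphoblastoid cells in complete medium at 37 C. Concentration-response data were fitted to the Hill equation to give AC50 values.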
Test [8] can be described thus: Cell Viability - LYMP2-008 (AID 980). Note: nearly all actives have a fitted effect of over 60% in size. Note: potency is the fitted concentration of half-maximal effect. The gist of the method: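 qHTS, human lymphoblastoid line, 2500 cells/well; 5 hr preincubation, 24 hr compound, 37 C. CellTiter-Glo ATP luminescence. AC50 via Hill equation. Tetraoctylammonium bromide positive control.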
Test [9] is described as follows: Cell Viability - LYMP2-010 (AID 981). Note: nearly all actives have a fitted effect of over 55% in size. Note: potency is the fitted concentration of half-maximal effect. The gist of the method: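 Luminescent ATP signal (CellTiter-Glo) served as the viability read-out. Cells of the human lymphoblastoid line were treated with compound over a concentration range for 24 hours at 37 C, and AC50 values came from Hill-equation modeling.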
Test [10] is described as follows: Cell Viability - LYMP2-012 (AID 982).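 Note: cellular ATP by luciferase luminescence where a drop means cytotoxicity; cells exposed to compound for one day before reading; nearly all actives have a fitted effect of over 55% in size.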 Note: potency is the fitted concentration of half-maximal effect.
Test [11] is described as follows: Cell Viability - LYMP2-014 (AID 983). Note: nearly all actives have a fitted effect of over 50% in size. Note: potency is the fitted concentration of half-maximal effect. The gist of the method: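 Luminescent ATP signal (CellTiter-Glo, 30 min at room temperature) serves as the viability read-out after 24 hr compound exposure at 37 C. Cells were seeded at 2500 per well and settled 5 hr beforehand.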
The nature of test [12]: Cell Viability - LYMP2-016 (AID 984). Note: nearly all actives have a fitted effect of over 55% in size. Note: potency is the fitted concentration of half-maximal effect. The gist of the method:
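Cytotoxicity was scored by luminescent ATP content (CellTiter-Glo) after 24 h compound exposure at 37 C of a human lymphoblastoid line at 2500 cells/well. Concentration-response data were fitted to the Hill equation for AC50.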

A short description of test [13]: Cell Viability - LYMP2-018 (AID 985). Note: nearly all actives have a fitted effect of over 50% in size. Note: potency is the fitted concentration of half-maximal effect. The gist of the method:
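Luminescent ATP signal (CellTiter-Glo, read after 30 min at room temperature) reports viable cells after 24 hr compound treatment at 37 C. Concentration-response data were fitted to the standard Hill equation for AC50.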

Test [14] in a line: Cell Viability - LYMP2-020 (AID 986). Note: nearly all actives have a fitted effect of over 55% in size. Note: potency is the fitted concentration of half-maximal effect. The gist of the method: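 Luminescent ATP signal (CellTiter-Glo, 30 min at room temperature) is the read-out after 24 h compound treatment of lymphoblastoid cells at 37 C. AC50 values come from Hill-equation fits across concentrations.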
Test [15] is described as follows: Cell Viability - LYMP2-022 (AID 987). Note: nearly all actives have a fitted effect of over 55% in size. Note: potency is the fitted concentration of half-maximal effect. In outline:
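qHTS: human lymphoblastoid cells 2500/well; 5 hr 37 C; cpd added; 24 hr 37 C; CellTiter-Glo, 30 min RT; luminescence. AC50 via Hill fit; tetraoctylammonium bromide positive ctrl.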

Test [16] can be described thus: Cell Viability - LYMP2-024 (AID 988). Note: nearly all actives have a fitted effect of over 60% in size. Note: potency is the fitted concentration of half-maximal effect. The gist of the method:
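Steps: seed 2500 cells/well, 5 hr 37 C; add compound, 24 hr 37 C; add CellTiter-Glo, 30 min room temperature; read luminescence. AC50 derived by Hill modelling of concentration-dependent ATP loss.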

Test [17] is described as follows: Cell Viability - LYMP2-026 (AID 989). Note: nearly all actives have a fitted effect of over 50% in size. Note: potency is the fitted concentration of half-maximal effect. In outline:
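Luminescent ATP signal (CellTiter-Glo, 30 min room temperature) measures viable lymphoblastoid cells after 24 hr compound treatment at 37 C. Decreased ATP reflects acute toxicity; AC50 values come from Hill-equation modeling.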

A short description of test [18]: Cell Viability - LYMP1-002 - Assay at 24 hr (AID 993). Note: potency is the fitted concentration of half-maximal effect. In outline: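 Cells plated 2500/well, 5 hr 37 C; compounds added, 24 hr 37 C; CellTiter-Glo added, 30 min RT; luminescence read. Tetraoctylammonium bromide positive control. Hill-equation AC50.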
Test [19] can be described thus: Cell Viability - LYMP1-002 - Assay at 40 hr (AID 994). Note: nearly all actives have a fitted effect of over 60% in size. Note: potency is the fitted concentration of half-maximal effect. In outline:
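Luminescent ATP signal served as the viability readout, with decreases taken as toxicity. Cells were treated with compounds across a concentration range for 40 hours at 37 C, and AC50 values came from standard Hill modeling.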

Test [20] has as its target Alpha-galactosidase (Coffea arabica) (UniProt Q42656). Description: Counterscreen for Glucocerebrosidase Inhibitors: qHTS Assay for Coffee Bean alpha-Galactosidase at pH 5.9 (AID 998). The gist of the method:
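Green coffee bean enzyme (2 nM) with 4-methylumbelliferyl alpha-D-galactopyranoside (80 uM) in 50 mM citric acid, 0.005% Tween-20, pH 5.9, 20 min at room temperature; compounds 0.7 nM–77 uM. Stopped at pH 10, fluorescence Ex365/Em440; Hill-fit AC50.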

SMILES strings stand for the structures. Several values for one entry are separate records, joined by “and”; a condition that tells them apart may be missing. Identical values can stand only once. Inconclusive results are not listed. Activity calls are given as the source filed them. Unless noted, calls come from the whole dose curve; as a rule, active = well fitted curve in the direction sought with a large enough effect; inconclusive = small, poorly fitted or top-dose-only effect, or another doubt; inactive = no such curve, though single readings can be large; an effect the other way counts as inactive or inconclusive.

Alpha-galactosidase (Coffea arabica), sequence (Q42656 whole entry, looked up): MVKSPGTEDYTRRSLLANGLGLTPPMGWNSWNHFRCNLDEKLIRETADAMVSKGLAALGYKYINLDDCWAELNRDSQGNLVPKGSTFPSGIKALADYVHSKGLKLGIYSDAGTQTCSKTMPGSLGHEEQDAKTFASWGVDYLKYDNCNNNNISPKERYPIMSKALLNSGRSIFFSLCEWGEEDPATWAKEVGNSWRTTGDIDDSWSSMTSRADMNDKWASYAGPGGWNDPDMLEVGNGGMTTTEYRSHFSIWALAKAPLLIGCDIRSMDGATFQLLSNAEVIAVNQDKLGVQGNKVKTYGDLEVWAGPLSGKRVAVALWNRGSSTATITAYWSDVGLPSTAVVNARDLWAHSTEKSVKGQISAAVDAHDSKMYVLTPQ
Alpha-galactosidase A (Homo sapiens), sequence (P06280 whole entry, looked up): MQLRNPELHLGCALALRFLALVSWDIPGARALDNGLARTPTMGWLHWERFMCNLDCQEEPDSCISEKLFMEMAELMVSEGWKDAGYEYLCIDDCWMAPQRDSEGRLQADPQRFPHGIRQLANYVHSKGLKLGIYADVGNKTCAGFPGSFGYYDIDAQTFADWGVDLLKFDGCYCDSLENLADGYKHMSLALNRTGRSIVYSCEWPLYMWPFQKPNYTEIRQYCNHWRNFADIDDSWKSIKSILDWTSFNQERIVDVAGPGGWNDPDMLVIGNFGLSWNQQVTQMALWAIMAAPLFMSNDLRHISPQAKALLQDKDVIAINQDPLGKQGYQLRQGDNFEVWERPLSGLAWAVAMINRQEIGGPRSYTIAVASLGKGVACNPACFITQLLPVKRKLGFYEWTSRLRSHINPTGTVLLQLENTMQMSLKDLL

On to `CCCn1c(=O)c2[nH]c(C3CCCC3)nc2n(CCCOC(=O)c2ccc(S(=O)(=O)F)cc2)c1=O`, for which the result in [1], in [2] and in [3] was inactive.
As for `CCCCCl`, the Potency entry in [4], in test [5], in test [6], in test [7], in test [8] and in test [9] was “inactive” throughout. The Potency entry in test [10], in test [11], in test [12], in test [13], in test [14] and in [15] was “inactive” each time. Besides, the Potency entry in test [16], in test [17], in test [18] and in test [19] was “inactive” in each case.
For `Nc1ccc(CCN2CCN(c3cccc(C(F)(F)F)c3)CC2)cc1`, the result in test [1], in test [2], in [20] and in test [3] was inactive.
Turning to `N[C@@H](Cn1oc(=O)[nH]c1=O)C(=O)O`, the result in test [1], in test [2], in [20] and in [3] was inactive.
Take `O=[N+]([O-])c1cc(O)c(O)c([N+](=O)[O-])c1`: the outcome in [1], in test [2], in [20] and in test [3] was inactive.
Turning to `CCCn1c(C)c(C(=O)c2ccc3ccccc3c2)c2ccccc21`, the outcome in [1], in [2], in test [20] and in [3] was inactive.
Consider `CNC(=O)OCC[N+](C)(C)C`, for which the result in [1], in test [2] and in test [3] was inactive.
As for `O=P(O)(O)C(Cl)(Cl)P(=O)(O)O`, the call in [1], in [2], in test [20] and in test [3] was inactive.
`C[C@]12CCC(=O)C[C@@H]1CC[C@@H]1[C@@H]2CC[C@]2(C)[C@@H](O)CC[C@@H]12`: the Potency result in test [4], in test [5], in test [6], in test [7], in test [8] and in test [9] was “inactive” each time. In addition, the Potency result in test [10], in [11], in test [12], in test [13], in test [14] and in test [15] was “inactive” in each case. The Potency entry in test [16], in test [17], in [18] and in [19] was “inactive” each time.
On to `N#CCCN`, for which the compound was classed as inactive in test [1], in test [2] and in test [20].
For the compound `O=C1C2CC=CCC2C(=O)N1SC(Cl)(Cl)Cl` (stereo unspecified), the Potency in [5] was 6.31 µM (active) and 10 µM (active); in [6] it was 7.94 µM (active) and 10 µM (active); in test [7] it was 7.94 µM (active) and 5.01 µM (active); in test [8] it was 12.6 µM (active) and 10 µM (active); in test [9], 2.51 µM (active) and 3.16 µM (active); in test [10], 2.51 µM (active) and 5.01 µM (active). For the same compound, the Potency in [11] was 5.01 µM (active) and 6.31 µM (active); in test [12], 5.01 µM (active) and 7.94 µM (active); in test [13] it was 3.98 µM (active) and 7.94 µM (active); in test [14], 3.16 µM (active) and 5.01 µM (active); in test [15] it was 2 µM (active) and 3.98 µM (active); in test [16], 1.58 µM (active) and 3.16 µM (active). The Potency is 3.98 µM (active) and 6.31 µM (active) in test [17]; 7.94 µM (active) in [18]; 15.8 µM (active) in [19].
On to `CCCN1CCc2cc(O)cc3c2[C@H]1Cc1ccc(O)c(O)c1-3`, for which the compound was called inactive in test [1], in [2] and in test [20].
For `Oc1cc(Cl)c(Cl)cc1Cl`, the Potency entry in [4], in [5], in test [6], in test [7], in test [8] and in test [9] was “inactive” in each case. Further, the Potency entry in test [10], in test [11], in test [12], in [13], in test [14] and in [15] was “inactive” throughout. Besides, the Potency entry in [17], in test [18] and in test [19] was “inactive” in each case.
On to `NC(=O)CI`, for which the call in test [1] and in test [2] was inactive.
With `[O]=[Cd]`, the Potency result in [4], in [5], in [6], in [7], in test [8] and in test [9] was “inactive” in each case. Further, the Potency result in test [10], in [11], in test [12], in test [13], in [14] and in test [15] was “inactive” in each case. In addition, the Potency result in test [16], in test [17], in [18] and in test [19] was “inactive” in each case.
Take `CCS(=O)(=O)Nc1cccc(C(=C2CCCCC2)c2cnc[nH]2)c1`: the compound was classed as inactive in [1] and in test [2].
Turning to `O=C/C=C/c1ccccc1`, the Potency result in [4], in test [5], in test [6], in test [7], in test [8] and in test [9] was “inactive” throughout. Moreover, the Potency result in test [10], in [11], in test [12], in test [13], in test [14] and in test [15] was “inactive” in each case. Further, the Potency result in test [16], in test [17], in test [18] and in test [19] was “inactive” each time.
In the case of `CC(C)CCON=O`, the Potency entry in test [4], in [5], in test [6], in test [7], in test [8] and in test [9] was “inactive” throughout. For the same compound, the Potency entry in [10], in test [11], in test [12], in test [13], in [14] and in test [15] was “inactive” in each case. In addition, the Potency result in test [16], in test [17], in test [18] and in test [19] was “inactive” throughout.
Turning to `C[C@H]1CC[C@@H]2[C@@H](C)[C@H]3[C@H](C[C@H]4[C@@H]5CC=C6CC(O[C@@H]7O[C@H](CO)[C@H](O)[C@H](O[C@@H]8O[C@H](CO)[C@@H](O)[C@H](O)[C@H]8O)[C@H]7O[C@H]7O[C@@H](C)[C@H](O)[C@@H](O)[C@H]7O)CC[C@]6(C)[C@H]5CC[C@]34C)N2C1` (stereo partly specified), the Potency was 39.8 µM (active) in [4]; 50.1 µM (active) in [5]; 50.1 µM (active) in [7]; 50.1 µM (active) in test [8]; 39.8 µM (active) in [9]; 31.6 µM (active) in test [10]. For the same compound, the Potency is 50.1 µM (active) in test [11], 25.1 µM (active) in [18] and 39.8 µM (active) in [19]. Further, the Potency result in [17] is “inactive”.
Regarding `O=[N+]([O-])c1ccc(F)c([N+](=O)[O-])c1`, the Potency entry in [4], in test [5], in test [6], in test [10], in test [11] and in [12] was “inactive” throughout. For the same compound, the Potency entry in [14], in test [17], in [18] and in [19] was “inactive” each time.

(Values after PubChem BioAssay (NCATS).)
